# Targets with a hit are over-represented here; the source holds about 8,800 in all. About 0.5% of all pairs of compound and target were hits. Unmarked numbers belong to inactive results.
# Legend:
# Assay in all cases: log2 fold change, soluble protein after heating vs DMSO (PISA); higher = thermal stabilisation; K562 lysate, 10 uM; active = over 0.2 and 3.5 SD of the protein, either way, in both replicates (recomputed)
# alvocidib = compound: CN1CC[C@H](c2c(O)cc(O)c3c(=O)cc(-c4ccccc4Cl)oc23)[C@H](O)C1 [alvocidib]
# Method in brief: (§1)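 K562 pellets were dounce-homogenised in PBS pH 7.4 containing 1 mM MgCl2, and the crude extract, at 1 mg/mL protein, was exposed to 10 μM compound for 30 min. Aliquots were heated for 3 min across 48°C-58°C, pooled, brought to 0.5% NP-40 at 4°C and spun at 21,000xg for 90 min, with the supernatant taken as soluble protein. TMTpro 16plex LC-MS/MS with equalised channel sums quantified that protein. Values are log-two fold changes in thermal stability relative to solvent controls, taken from duplicates.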
# Tubastatin A = compound: CN1CCc2c(c3ccccc3n2Cc2ccc(C(=O)NO)cc2)C1 [Tubastatin A]
# Method in brief: as §1
# [1] = compound: CNC(=O)C1=CC=CC=C1NC2=NC(=NC=C2Cl)NC3=C(C=C(C=C3)N4CCOCC4)OC
# Method in brief: as §1
# defactinib = compound: CNC(=O)c1ccc(Nc2ncc(C(F)(F)F)c(NCc3nccnc3N(C)S(C)(=O)=O)n2)cc1 [defactinib]
# Method in brief: as §1
# [2] = compound: CNc1nc(-c2ccc3c(N)n[nH]c3c2)cc(N2C[C@@H](C(=O)NC3CCCCC3)CC[C@H]2C)n1
# Method in brief: as §1
# encorafenib = compound: COC(=O)N[C@@H](C)CNc1nccc(-c2cn(C(C)C)nc2-c2cc(Cl)cc(NS(C)(=O)=O)c2F)n1 [encorafenib]
# Method in brief: as §1
# [3] = compound: COC(=O)[C@H](CCSC)NC(=O)C1=C(C=C(C=C1)NC[C@H](CS)N)C2=CC=CC=C2
# Method in brief: as §1
# alisertib = compound: COc1cc(Nc2ncc3c(n2)-c2ccc(Cl)cc2C(c2c(F)cccc2OC)=NC3)ccc1C(=O)O [alisertib]
# Method in brief: as §1
# [4] = compound: COc1cc2nc(-c3cc(F)ccc3O)nc(N[C@@H]3CNC[C@H]3C(C)(C)O)c2cc1OC
# Method in brief: as §1
# gefitinib = compound: COc1cc2ncnc(Nc3ccc(F)c(Cl)c3)c2cc1OCCCN1CCOCC1 [gefitinib]
# Method in brief: as §1
# lapatinib = compound: CS(=O)(=O)CCNCc1ccc(-c2ccc3ncnc(Nc4ccc(OCc5cccc(F)c5)c(Cl)c4)c3c2)o1 [lapatinib]
# Method in brief: as §1
# pictilisib = compound: CS(=O)(=O)N1CCN(Cc2cc3nc(-c4cccc5[nH]ncc45)nc(N4CCOCC4)c3s2)CC1 [pictilisib]
# Method in brief: as §1
# crizotinib = compound: C[C@@H](Oc1cc(-c2cnn(C3CCNCC3)c2)cnc1N)c1c(Cl)ccc(F)c1Cl [crizotinib]
# Method in brief: as §1
# [5] = compound: C[C@H](C1=CC=C(C=C1)C(=O)NC2=C3C=CNC3=NC=C2)N
# Method in brief: as §1
# duvelisib = compound: C[C@H](Nc1ncnc2nc[nH]c12)c1cc2cccc(Cl)c2c(=O)n1-c1ccccc1 [duvelisib]
# Method in brief: as §1
# gandotinib = compound: Cc1cc(Nc2cc(CN3CCOCC3)c3nc(C)c(Cc4ccc(Cl)cc4F)n3n2)n[nH]1 [gandotinib]
# Method in brief: as §1
# tozasertib = compound: Cc1cc(Nc2cc(N3CCN(C)CC3)nc(Sc3ccc(NC(=O)C4CC4)cc3)n2)n[nH]1 [tozasertib]
# Method in brief: as §1
# doramapimod = compound: Cc1ccc(-n2nc(C(C)(C)C)cc2NC(=O)Nc2ccc(OCCN3CCOCC3)c3ccccc23)cc1 [doramapimod]
# Method in brief: as §1
# bafetinib = compound: Cc1ccc(NC(=O)c2ccc(CN3CC[C@H](N(C)C)C3)c(C(F)(F)F)c2)cc1Nc1nccc(-c2cncnc2)n1 [bafetinib]
# Method in brief: as §1
# [6] = compound: Cc1cccc(CC(=O)N2CCc3c2ccc(-c2cn(C)c4ncnc(N)c24)c3F)n1
# Method in brief: as §1
# Sequence of UniProt Q12788 (Q12788 whole entry, looked up): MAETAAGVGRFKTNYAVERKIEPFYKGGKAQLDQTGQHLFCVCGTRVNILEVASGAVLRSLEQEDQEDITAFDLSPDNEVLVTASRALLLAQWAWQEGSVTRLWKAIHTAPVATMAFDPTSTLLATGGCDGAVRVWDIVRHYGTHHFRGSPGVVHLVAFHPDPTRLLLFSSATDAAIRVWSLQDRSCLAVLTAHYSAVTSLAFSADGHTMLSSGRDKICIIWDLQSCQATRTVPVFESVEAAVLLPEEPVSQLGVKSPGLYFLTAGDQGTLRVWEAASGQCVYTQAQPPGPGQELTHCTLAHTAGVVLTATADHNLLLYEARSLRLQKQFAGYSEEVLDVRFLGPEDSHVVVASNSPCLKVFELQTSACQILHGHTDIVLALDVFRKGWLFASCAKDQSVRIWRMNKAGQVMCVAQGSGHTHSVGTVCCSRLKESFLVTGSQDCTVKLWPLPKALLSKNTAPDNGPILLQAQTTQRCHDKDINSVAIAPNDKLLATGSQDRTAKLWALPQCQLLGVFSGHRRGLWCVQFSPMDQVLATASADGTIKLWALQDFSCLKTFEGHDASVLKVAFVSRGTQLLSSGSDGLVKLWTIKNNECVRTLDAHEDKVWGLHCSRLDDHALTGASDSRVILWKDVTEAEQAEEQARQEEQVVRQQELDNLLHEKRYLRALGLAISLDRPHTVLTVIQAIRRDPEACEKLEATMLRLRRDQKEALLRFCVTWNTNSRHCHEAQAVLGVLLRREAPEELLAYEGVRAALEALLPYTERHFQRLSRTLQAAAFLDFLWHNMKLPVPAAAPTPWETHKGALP
# Sequence of UniProt O14933 (O14933 whole entry, looked up): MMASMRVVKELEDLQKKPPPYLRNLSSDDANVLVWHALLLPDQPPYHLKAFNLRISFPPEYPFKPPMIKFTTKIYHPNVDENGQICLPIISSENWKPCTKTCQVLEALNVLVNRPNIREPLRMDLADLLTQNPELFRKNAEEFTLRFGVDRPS
# Sequence of UniProt Q9Y5L0 (Q9Y5L0 whole entry, looked up): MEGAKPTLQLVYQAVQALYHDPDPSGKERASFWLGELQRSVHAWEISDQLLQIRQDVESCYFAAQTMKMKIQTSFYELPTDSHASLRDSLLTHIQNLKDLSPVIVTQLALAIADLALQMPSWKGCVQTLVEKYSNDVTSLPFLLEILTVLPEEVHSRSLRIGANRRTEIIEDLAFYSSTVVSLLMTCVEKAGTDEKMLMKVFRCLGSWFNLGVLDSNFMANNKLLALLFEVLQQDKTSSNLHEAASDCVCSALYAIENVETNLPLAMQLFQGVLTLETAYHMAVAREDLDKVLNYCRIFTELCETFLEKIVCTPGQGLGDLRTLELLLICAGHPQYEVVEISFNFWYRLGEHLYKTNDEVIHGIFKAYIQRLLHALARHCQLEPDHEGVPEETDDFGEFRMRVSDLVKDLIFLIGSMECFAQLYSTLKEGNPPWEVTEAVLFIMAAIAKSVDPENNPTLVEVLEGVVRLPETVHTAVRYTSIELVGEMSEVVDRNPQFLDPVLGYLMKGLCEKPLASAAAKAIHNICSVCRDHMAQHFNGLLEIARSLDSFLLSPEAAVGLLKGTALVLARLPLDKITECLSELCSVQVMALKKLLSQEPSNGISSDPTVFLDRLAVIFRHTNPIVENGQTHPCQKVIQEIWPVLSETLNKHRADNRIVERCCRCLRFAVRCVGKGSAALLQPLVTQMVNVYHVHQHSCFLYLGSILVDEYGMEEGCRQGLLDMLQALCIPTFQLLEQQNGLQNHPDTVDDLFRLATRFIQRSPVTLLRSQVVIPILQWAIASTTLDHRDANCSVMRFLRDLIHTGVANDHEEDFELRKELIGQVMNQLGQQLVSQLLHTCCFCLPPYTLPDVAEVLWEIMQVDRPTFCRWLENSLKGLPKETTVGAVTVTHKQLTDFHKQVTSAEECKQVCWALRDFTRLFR
# Sequence of UniProt Q12800 (Q12800 whole entry, looked up): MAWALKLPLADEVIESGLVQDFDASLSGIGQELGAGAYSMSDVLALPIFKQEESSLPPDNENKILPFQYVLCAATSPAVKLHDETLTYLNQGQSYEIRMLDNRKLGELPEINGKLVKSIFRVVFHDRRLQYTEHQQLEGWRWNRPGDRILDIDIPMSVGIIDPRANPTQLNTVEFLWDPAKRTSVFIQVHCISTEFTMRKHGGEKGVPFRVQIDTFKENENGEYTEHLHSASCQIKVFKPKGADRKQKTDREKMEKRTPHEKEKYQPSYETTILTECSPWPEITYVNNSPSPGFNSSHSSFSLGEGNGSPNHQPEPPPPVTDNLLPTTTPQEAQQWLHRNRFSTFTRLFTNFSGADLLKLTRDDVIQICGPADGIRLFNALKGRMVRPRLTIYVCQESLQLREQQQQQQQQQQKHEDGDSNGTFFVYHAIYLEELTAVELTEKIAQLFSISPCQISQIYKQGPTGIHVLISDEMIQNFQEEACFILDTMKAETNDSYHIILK
# Sequence of UniProt Q13595 (Q13595 whole entry, looked up): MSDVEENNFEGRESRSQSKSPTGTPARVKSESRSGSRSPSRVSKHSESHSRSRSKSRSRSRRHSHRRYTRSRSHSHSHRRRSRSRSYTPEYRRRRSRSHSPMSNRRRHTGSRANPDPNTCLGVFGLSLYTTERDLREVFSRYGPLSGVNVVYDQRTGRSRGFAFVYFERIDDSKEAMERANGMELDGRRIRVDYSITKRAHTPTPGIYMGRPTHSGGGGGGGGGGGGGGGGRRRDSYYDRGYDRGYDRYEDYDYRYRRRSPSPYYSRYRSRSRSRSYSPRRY
# Sequence of UniProt Q9UNY4 (Q9UNY4 whole entry, looked up): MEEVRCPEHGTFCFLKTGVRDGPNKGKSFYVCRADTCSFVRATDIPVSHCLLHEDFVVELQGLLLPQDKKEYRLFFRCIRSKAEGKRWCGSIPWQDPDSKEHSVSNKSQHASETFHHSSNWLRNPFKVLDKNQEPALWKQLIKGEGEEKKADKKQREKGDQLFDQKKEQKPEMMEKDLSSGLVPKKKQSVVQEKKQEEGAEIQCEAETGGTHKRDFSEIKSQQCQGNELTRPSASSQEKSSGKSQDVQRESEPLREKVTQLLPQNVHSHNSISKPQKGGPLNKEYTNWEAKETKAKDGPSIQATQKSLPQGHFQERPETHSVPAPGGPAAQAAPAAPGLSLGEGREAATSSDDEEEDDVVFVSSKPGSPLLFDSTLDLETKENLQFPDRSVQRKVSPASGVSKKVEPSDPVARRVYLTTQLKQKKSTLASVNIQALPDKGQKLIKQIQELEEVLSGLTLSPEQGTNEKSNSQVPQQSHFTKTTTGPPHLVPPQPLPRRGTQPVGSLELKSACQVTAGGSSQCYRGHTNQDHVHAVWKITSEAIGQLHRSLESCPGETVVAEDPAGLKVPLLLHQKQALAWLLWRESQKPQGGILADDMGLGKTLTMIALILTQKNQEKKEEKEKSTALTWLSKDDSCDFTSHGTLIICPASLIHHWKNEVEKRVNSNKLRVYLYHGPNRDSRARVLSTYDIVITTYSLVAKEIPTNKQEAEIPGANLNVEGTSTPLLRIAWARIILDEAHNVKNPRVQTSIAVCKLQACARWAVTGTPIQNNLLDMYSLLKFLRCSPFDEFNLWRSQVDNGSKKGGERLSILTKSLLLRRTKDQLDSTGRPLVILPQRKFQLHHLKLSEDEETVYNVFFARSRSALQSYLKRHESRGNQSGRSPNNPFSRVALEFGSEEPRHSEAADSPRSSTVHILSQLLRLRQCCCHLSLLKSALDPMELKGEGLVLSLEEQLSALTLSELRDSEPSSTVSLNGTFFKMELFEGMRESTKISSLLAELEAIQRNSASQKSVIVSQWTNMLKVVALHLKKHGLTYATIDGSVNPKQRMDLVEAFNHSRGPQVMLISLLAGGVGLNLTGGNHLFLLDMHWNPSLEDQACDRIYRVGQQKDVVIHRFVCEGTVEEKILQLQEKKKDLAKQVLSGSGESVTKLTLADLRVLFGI
# Sequence of UniProt Q9NZ01 (Q9NZ01 whole entry, looked up): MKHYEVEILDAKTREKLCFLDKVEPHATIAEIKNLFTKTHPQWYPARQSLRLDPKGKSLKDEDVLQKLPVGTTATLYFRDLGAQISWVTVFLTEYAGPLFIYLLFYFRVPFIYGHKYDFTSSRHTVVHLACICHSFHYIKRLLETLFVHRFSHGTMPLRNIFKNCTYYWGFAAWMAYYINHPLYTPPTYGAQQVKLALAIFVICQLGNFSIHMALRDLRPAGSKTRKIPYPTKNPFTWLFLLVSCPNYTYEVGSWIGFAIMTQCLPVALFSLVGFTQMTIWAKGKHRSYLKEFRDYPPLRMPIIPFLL
# Sequence of UniProt Q9NUJ3 (Q9NUJ3 whole entry, looked up): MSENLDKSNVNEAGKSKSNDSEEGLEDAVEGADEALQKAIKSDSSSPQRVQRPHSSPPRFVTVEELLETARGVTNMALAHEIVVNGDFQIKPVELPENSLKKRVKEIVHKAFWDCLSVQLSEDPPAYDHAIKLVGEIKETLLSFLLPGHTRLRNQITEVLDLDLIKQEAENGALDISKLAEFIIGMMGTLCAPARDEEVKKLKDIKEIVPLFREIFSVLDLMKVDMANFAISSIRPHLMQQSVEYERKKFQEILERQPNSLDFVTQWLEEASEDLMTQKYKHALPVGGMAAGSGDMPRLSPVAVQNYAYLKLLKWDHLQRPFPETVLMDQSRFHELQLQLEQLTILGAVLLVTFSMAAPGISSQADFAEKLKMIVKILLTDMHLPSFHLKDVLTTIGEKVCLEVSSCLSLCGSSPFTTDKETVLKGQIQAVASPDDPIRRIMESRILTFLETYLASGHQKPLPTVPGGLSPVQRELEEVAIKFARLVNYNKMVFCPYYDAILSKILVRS
# Sequence of UniProt Q5JUR7 (Q5JUR7 whole entry, looked up): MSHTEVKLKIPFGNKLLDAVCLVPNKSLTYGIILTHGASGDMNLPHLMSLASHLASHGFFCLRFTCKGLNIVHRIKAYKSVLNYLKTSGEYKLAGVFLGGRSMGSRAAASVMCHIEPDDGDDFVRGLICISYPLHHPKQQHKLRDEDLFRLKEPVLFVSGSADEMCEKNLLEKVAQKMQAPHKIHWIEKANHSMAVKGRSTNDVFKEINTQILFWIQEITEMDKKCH
Target,log2 fold change (alvocidib),log2 fold change (Tubastatin A),log2 fold change [1],log2 fold change (defactinib),log2 fold change [2],log2 fold change (encorafenib),log2 fold change [3],log2 fold change (alisertib),log2 fold change [4],log2 fold change (gefitinib),log2 fold change (lapatinib),log2 fold change (pictilisib),log2 fold change (crizotinib),log2 fold change [5],log2 fold change (duvelisib),log2 fold change (gandotinib),log2 fold change (tozasertib),log2 fold change (doramapimod),log2 fold change (bafetinib),log2 fold change [6]
TUBA3C (UniProt P0DPH7),-0.012,-0.15,0.01,-0.013,-0.018,-0.037,0.042,-0.023,-0.035,-0.005,0.038,-0.003,-0.078,0.009,0.03,0.072,0.055,0.014,0.012,0.023
TCP11L1 (UniProt Q9NUJ3),-0.098,-0.006,0.029,0.023,-0.064,0.006,-0.064,-0.022,0.032,-0.001,-0.008,-0.028,-0.022,-0.204,-0.024,0.066,-0.069,-0.017,-0.007,0.146
TEX30 (UniProt Q5JUR7),-0.021,-0.066,0.066,-0.097,0.07,0.047,0.007,0.101,0.041,0.058,-0.07,-0.122,-0.035,-0.517 (active),0.102,0.007,-0.003,0.036,0.066,0.069
TUT4 (UniProt Q5TAX3),-0.022,-0.1,-0.001,0.002,0.039,0.059,0.125,0.01,-0.014,-0.007,-0.003,-0.041,0,-0.064,0.006,-0.001,0.047,-0.023,-0.039,0.15
TFCP2 (UniProt Q12800),0.015,-0.215,0.169,0.003,0.009,0.093,0.044,0.019,-0.049,-0.033,0.043,0.083,-0.093,0,-0.016,0.098,0.021,0.168,-0.075,0.004
TBL3 (UniProt Q12788),-0.019,-0.08,0.014,0.016,0.01,-0.021,0.072,0.015,0.006,-0.123,-0.022,-0.027,-0.017,-0.028,-0.009,-0.05,-0.008,-0.024,-0.019,0.04
TIMELESS (UniProt Q9UNS1),-0.017,-0.149,0.031,0,-0.039,0.039,0.105,-0.011,0.049,0.017,0.017,-0.017,-0.077,-0.042,-0.029,-0.12,-0.026,-0.02,-0.082,0.032
UBE2L6 (UniProt O14933),0.034,-0.051,0.082,0.065,-0.005,0.06,-0.36 (active),0.004,-0.026,0.092,0.059,0.062,-0.014,0.088,0.033,-0.105,0.109,-0.013,-0.267,-0.024
TRA2A (UniProt Q13595),-0.007,-0.079,-0.033,0.171,0.031,-0.017,0.068,-0.188,0.017,0.118,-0.012,0.032,-0.184,-0.048,-0.048,-0.011,0.015,0.086,0.042,0.053
UBAP2 (UniProt Q5T6F2),-0.081,0.026,-0.026,-0.003,0.005,0.033,-0.021,0.005,0.011,0.014,-0.04,-0.079,0.091,-0.173,-0.003,0.095,-0.02,-0.097,-0.066,0.061
TRIM65 (UniProt Q6PJ69),-0.11,0.025,-0.044,0.024,-0.014,-0.002,0.089,-0.02,0.023,0.003,0.028,-0.035,-0.046,-0.06,0.072,-0.102,0.042,-0.02,0.034,0.088
TNPO3 (UniProt Q9Y5L0),0.003,-0.04,0,-0.007,-0.007,0,-0.108,-0.001,0.023,-0.018,-0.024,-0.001,0.01,-0.015,0.025,-0.006,-0.036,-0.024,-0.028,0.026
TROAP (UniProt Q12815),-0.042,-0.043,0.022,0.021,0.076,-0.193,0.217,-0.09,-0.171,-0.015,0.001,-0.088,0.038,-0.065,-0.095,0.072,-0.009,-0.008,-0.1,0.004
TMEM263 (UniProt Q8WUH6),0.013,0.266,0.116,0.213,-0.013,0.285,0.154,0.202,0.398,0.222,0.149,0.015,0.06,-0.072,0.02,0.178,-0.066,0.112,-0.028,0.208
TECR (UniProt Q9NZ01),0.05,-0.015,-0.046,0.052,-0.008,0.068,-0.104,0.053,0.048,-0.008,-0.082,-0.032,-0.138,0.011,-0.056,-0.448 (active),0.056,-0.045,-0.049,0.015
TTF2 (UniProt Q9UNY4),-0.018,-0.055,0.05,0.069,0.005,-0.018,-0.01,0.005,0.056,0.002,0.028,-0.048,-0.104,-0.052,0,0,0.019,0.053,-0.02,0.102

# From the supplement of paper PMC10849652
